In PubChem BioAssay (NCI):
Compounds without any hit were thinned out: in the full panel of roughly 83,000, 20% have a hit.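 Growth was measured after 48 h exposure to one concentration of compound in 96-well plates. Values under 10 count as active.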 The source made the active and inactive calls.

What was measured:
Assay in all cases: NCI-60 one-dose screen, 48 h (100 = growth as untreated, 0 = no growth, -100 = all killed)
Settings in all cases: 10 µM unless noted
HT29 colon = system: HT29 colon
SNB-75 CNS = system: SNB-75 CNS
SNB-19 CNS = system: SNB-19 CNS
U251 CNS = system: U251 CNS
PC-3 prostate = system: PC-3 prostate
SK-MEL-5 melanoma = system: SK-MEL-5 melanoma
UACC-62 melanoma = system: UACC-62 melanoma
LOX IMVI melanoma = system: LOX IMVI melanoma
SK-MEL-28 melanoma = system: SK-MEL-28 melanoma
SK-MEL-2 melanoma = system: SK-MEL-2 melanoma
EKVX NSCLC = system: EKVX NSCLC
SN12C renal = system: SN12C renal
UO-31 renal = system: UO-31 renal
ACHN renal = system: ACHN renal
CAKI-1 renal = system: CAKI-1 renal
A498 renal = system: A498 renal
CCRF-CEM leukemia = system: CCRF-CEM leukemia
MOLT-4 leukemia = system: MOLT-4 leukemia
SR leukemia = system: SR leukemia
TK-10 renal = system: TK-10 renal

Measured: growth

O=C(CCCN1C(=O)/C(=C/c2ccccc2F)SC1=S)N1CCOCC1
active: LOX IMVI melanoma -63.6%
inactive: HT29 colon 99.2% | SNB-75 CNS 79.3% | SNB-19 CNS 101% | U251 CNS 86.1% | PC-3 prostate 105% | SK-MEL-5 melanoma 97.1% | UACC-62 melanoma 81.5% | SK-MEL-28 melanoma 89.7% | SK-MEL-2 melanoma 115% | EKVX NSCLC 89.5% | SN12C renal 87.6% | UO-31 renal 72.2% | ACHN renal 78.1% | CAKI-1 renal 89.2% | A498 renal 82.8% | CCRF-CEM leukemia 71.6% | MOLT-4 leukemia 91.3% | SR leukemia 68%

N=C1CC(=O)NN1C(=O)CSc1nc2sc3c(c2c(=O)n1-c1ccc(Cl)cc1)CCCC3
inactive: HT29 colon 126% | SNB-75 CNS 73.7% | SNB-19 CNS 92.9% | U251 CNS 101% | PC-3 prostate 95.6% | SK-MEL-5 melanoma 103% | UACC-62 melanoma 93.9% | LOX IMVI melanoma 97.1% | SK-MEL-28 melanoma 108% | SK-MEL-2 melanoma 128% | EKVX NSCLC 97.8% | SN12C renal 93.5% | UO-31 renal 70.1% | TK-10 renal 150% | CAKI-1 renal 87.4% | A498 renal 91.3% | CCRF-CEM leukemia 103% | MOLT-4 leukemia 103% | SR leukemia 94%

Clc1ccc2c(NCCCn3ccnc3)c3oc4ccc(Cl)cc4c3nc2c1
active: SR leukemia -11.2%
inactive: HT29 colon 80.9% | SNB-75 CNS 70.2% | SNB-19 CNS 82.8% | U251 CNS 60.5% | PC-3 prostate 73.8% | SK-MEL-5 melanoma 86.8% | UACC-62 melanoma 94.6% | LOX IMVI melanoma 22.4% | SK-MEL-28 melanoma 94% | SK-MEL-2 melanoma 113% | EKVX NSCLC 46.7% | SN12C renal 79.3% | UO-31 renal 44% | ACHN renal 44.4% | CAKI-1 renal 60.5% | A498 renal 45.9% | CCRF-CEM leukemia 57.2% | MOLT-4 leukemia 77%

COc1ccc(-c2nn3c(-c4ccccc4F)nnc3s2)cc1
inactive: HT29 colon 39.3% | SNB-75 CNS 66.3% | SNB-19 CNS 73.2% | U251 CNS 55.7% | PC-3 prostate 83.1% | SK-MEL-5 melanoma 64.4% | UACC-62 melanoma 51.1% | LOX IMVI melanoma 60.3% | SK-MEL-28 melanoma 59.4% | SK-MEL-2 melanoma 30.5% | EKVX NSCLC 70% | SN12C renal 58.2% | UO-31 renal 65% | ACHN renal 78.1% | CAKI-1 renal 50.7% | A498 renal 16.4% | CCRF-CEM leukemia 58.5% | MOLT-4 leukemia 35.1% | SR leukemia 15.4%

Oc1c(Cl)cc(Cl)c2ccc(CN3CCCCC3)nc12
inactive: HT29 colon 48.3% | SNB-75 CNS 83.3% | SNB-19 CNS 44.1% | U251 CNS 30.6% | PC-3 prostate 56.8% | SK-MEL-5 melanoma 33.1% | LOX IMVI melanoma 31.7% | SK-MEL-28 melanoma 28.7% | SK-MEL-2 melanoma 84.1% | EKVX NSCLC 30.6% | SN12C renal 42.9% | UO-31 renal 35.7% | ACHN renal 29.4% | CAKI-1 renal 36.2% | A498 renal 49.9% | CCRF-CEM leukemia 18.6% | MOLT-4 leukemia 26.1% | SR leukemia 18.8%
active: UACC-62 melanoma 4.28%

COc1cccc(COc2ccc(/C=C3/C(=O)Nc4cc(Cl)ccc43)cc2)c1
inactive: HT29 colon 93.8% | SNB-75 CNS 84.2% | SNB-19 CNS 97.5% | U251 CNS 98.9% | PC-3 prostate 84.5% | SK-MEL-5 melanoma 93% | UACC-62 melanoma 86.7% | LOX IMVI melanoma 97.9% | SK-MEL-28 melanoma 102% | SK-MEL-2 melanoma 107% | EKVX NSCLC 87.6% | SN12C renal 91.1% | UO-31 renal 75.4% | ACHN renal 96.9% | CAKI-1 renal 90.6% | A498 renal 93% | CCRF-CEM leukemia 82.6%
active: MOLT-4 leukemia -25.9%

CCOC(=O)c1c(Nc2ccccc2)nn2c(-c3ccco3)c(C#N)cnc12
inactive: HT29 colon 100% | SNB-75 CNS 30.5% | SNB-19 CNS 78.3% | U251 CNS 109% | PC-3 prostate 86.4% | SK-MEL-5 melanoma 91.3% | UACC-62 melanoma 91% | LOX IMVI melanoma 81.4% | SK-MEL-28 melanoma 90.6% | SK-MEL-2 melanoma 90.3% | EKVX NSCLC 75.7% | SN12C renal 92.9% | UO-31 renal 71% | ACHN renal 56.5% | CAKI-1 renal 90.1% | A498 renal 45.1% | CCRF-CEM leukemia 82.4% | MOLT-4 leukemia 92.2%

COc1cc(OC)c(C2SCC(=O)N2Nc2ncnc3ccccc23)cc1OC (stereo not drawn)
inactive: HT29 colon 113% | SNB-75 CNS 101% | SNB-19 CNS 99.4% | U251 CNS 105% | PC-3 prostate 107% | SK-MEL-5 melanoma 102% | UACC-62 melanoma 97.6% | LOX IMVI melanoma 117% | SK-MEL-28 melanoma 104% | SK-MEL-2 melanoma 123% | EKVX NSCLC 100% | SN12C renal 103% | UO-31 renal 89.7% | ACHN renal 106% | CAKI-1 renal 94% | A498 renal 81.8% | CCRF-CEM leukemia 107% | MOLT-4 leukemia 105% | SR leukemia 104%

O=c1[nH]c2ccccc2cc1CSc1ccccc1Nc1nccc(-c2ccc(C(F)(F)F)cc2)n1
inactive: HT29 colon 56.1% | SNB-75 CNS 66.4% | SNB-19 CNS 59.6% | U251 CNS 47.5% | PC-3 prostate 56.6% | SK-MEL-5 melanoma 96.2% | UACC-62 melanoma 70.4% | LOX IMVI melanoma 19.8% | SK-MEL-28 melanoma 84.9% | SK-MEL-2 melanoma 89.8% | EKVX NSCLC 64.7% | SN12C renal 70.3% | UO-31 renal 72.3% | ACHN renal 48% | CAKI-1 renal 64.4% | A498 renal 85.5% | CCRF-CEM leukemia 87.4% | MOLT-4 leukemia 63.5% | SR leukemia 53.7%

CSCCC(C(=O)O)N1C(=O)/C(=C/c2ccc(O)c(O)c2)SC1=S (stereo not drawn)
inactive: HT29 colon 105% | SNB-75 CNS 93.6% | SNB-19 CNS 97.9% | U251 CNS 93.4% | PC-3 prostate 99.2% | SK-MEL-5 melanoma 99.9% | UACC-62 melanoma 93.7% | LOX IMVI melanoma 103% | SK-MEL-28 melanoma 99.5% | SK-MEL-2 melanoma 133% | EKVX NSCLC 96.2% | SN12C renal 99.2% | UO-31 renal 89.3% | ACHN renal 99.9% | CAKI-1 renal 95.6% | A498 renal 85.3% | CCRF-CEM leukemia 105% | MOLT-4 leukemia 108% | SR leukemia 103%

CC(=O)c1ccc(Nc2nc(SC(C)C)nc(-c3ccccc3)c2C#N)cc1
inactive: HT29 colon 99.6% | SNB-75 CNS 92.3% | SNB-19 CNS 87.2% | U251 CNS 89.5% | PC-3 prostate 88.1% | SK-MEL-5 melanoma 98.1% | UACC-62 melanoma 82.3% | LOX IMVI melanoma 95.1% | SK-MEL-28 melanoma 104% | SK-MEL-2 melanoma 117% | EKVX NSCLC 111% | SN12C renal 97% | UO-31 renal 82.1% | ACHN renal 86.2% | CAKI-1 renal 88% | A498 renal 42.3% | CCRF-CEM leukemia 96.1% | MOLT-4 leukemia 96.4% | SR leukemia 91.5%

CCOC(=O)c1csc(NC(=O)CSc2nc3sc4c(c3c(=O)n2-c2ccc(Cl)cc2)CCCC4)n1
inactive: HT29 colon 122% | SNB-75 CNS 86.2% | SNB-19 CNS 96% | U251 CNS 98.4% | PC-3 prostate 92.4% | SK-MEL-5 melanoma 78% | UACC-62 melanoma 85% | LOX IMVI melanoma 56.5% | SK-MEL-28 melanoma 105% | SK-MEL-2 melanoma 105% | EKVX NSCLC 90.6% | SN12C renal 94.9% | UO-31 renal 77.2% | TK-10 renal 125% | ACHN renal 102% | CAKI-1 renal 92% | A498 renal 88.1% | CCRF-CEM leukemia 100% | MOLT-4 leukemia 81.1% | SR leukemia 95.9%

Cc1c(NC(=O)CSc2nc3sc4c(c3c(=O)n2-c2ccc(Cl)cc2)CCCC4)c(=O)n(-c2ccccc2)n1C
inactive: HT29 colon 101% | SNB-75 CNS 72.6% | SNB-19 CNS 79.7% | U251 CNS 104% | PC-3 prostate 94.4% | SK-MEL-5 melanoma 87.2% | UACC-62 melanoma 83.1% | LOX IMVI melanoma 89.5% | SK-MEL-28 melanoma 89.2% | SK-MEL-2 melanoma 110% | EKVX NSCLC 97.3% | SN12C renal 88.9% | UO-31 renal 72.8% | TK-10 renal 109% | CAKI-1 renal 65.1% | A498 renal 62.6% | CCRF-CEM leukemia 98.2% | MOLT-4 leukemia 71.3% | SR leukemia 86.1%

N#Cc1nc(-c2ccccc2)oc1N1CCC(CO)C1 (stereo not drawn)
inactive: HT29 colon 107% | SNB-75 CNS 89% | SNB-19 CNS 93.3% | U251 CNS 105% | PC-3 prostate 107% | SK-MEL-5 melanoma 106% | UACC-62 melanoma 89.4% | LOX IMVI melanoma 88.2% | SK-MEL-28 melanoma 103% | SK-MEL-2 melanoma 127% | EKVX NSCLC 77.4% | SN12C renal 97.1% | UO-31 renal 88.7% | ACHN renal 105% | CAKI-1 renal 90.2% | A498 renal 76.4% | CCRF-CEM leukemia 105% | MOLT-4 leukemia 108% | SR leukemia 110%

OC1CCc2c(-c3ccc4ncnc(N5CCc6cc(F)c(Cl)cc65)c4c3)cncc21 (stereo not drawn)
active: A498 renal -13.1%
inactive: HT29 colon 65.6% | SNB-75 CNS 31.7% | SNB-19 CNS 57.2% | U251 CNS 69.6% | PC-3 prostate 41.3% | SK-MEL-5 melanoma 54% | UACC-62 melanoma 43.5% | LOX IMVI melanoma 54% | SK-MEL-28 melanoma 73.6% | SK-MEL-2 melanoma 46.7% | EKVX NSCLC 27.1% | SN12C renal 39.3% | UO-31 renal 19% | ACHN renal 18.6% | CAKI-1 renal 22.5% | CCRF-CEM leukemia 40.3% | MOLT-4 leukemia 21.9% | SR leukemia 47.9%

O=C(c1ccc(O)cc1)C1[C@H](c2ccc(Cl)cc2)[C@@H](c2ccccc2)NC12C(=O)Nc1ccc(Cl)cc12 (stereo partly drawn)
active: HT29 colon 4.23% | SN12C renal -1.78% | SR leukemia 9.52%
inactive: SNB-75 CNS 46.2% | SNB-19 CNS 63% | U251 CNS 29.6% | PC-3 prostate 24.6% | SK-MEL-5 melanoma 67.3% | UACC-62 melanoma 53.6% | LOX IMVI melanoma 26.8% | SK-MEL-28 melanoma 76.2% | SK-MEL-2 melanoma 57% | EKVX NSCLC 48.1% | UO-31 renal 35.4% | ACHN renal 16.8% | CAKI-1 renal 29.5% | A498 renal 50.8% | CCRF-CEM leukemia 40.4% | MOLT-4 leukemia 10.3%
